Assay outcomes (PubChem)
HIV Env fusion: HIV envelope-mediated fusion inhibition | HeLa-JRFL Env/CEM21 cell fusion, luciferase | 360,000 compounds, 1.1% hits | inhibition, % at 12.3 µM;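 active means mean replicate inhibition score of at least 50 and every replicate individually at or above 50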;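 further: 0% = plate neutral controls and 100% = maraviroc near 300 nM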
NSD2 inh: blocks human histone methyltransferase NSD2. 310,000 compounds, 0.54% hits. O96028. NSD2 peptide methylation, AlphaScreen, 120 min. AID 743445. inhibition, % at 12.5 µM; in the data active means inhibition above about 50%
Target sequence (O96028 whole entry, looked up): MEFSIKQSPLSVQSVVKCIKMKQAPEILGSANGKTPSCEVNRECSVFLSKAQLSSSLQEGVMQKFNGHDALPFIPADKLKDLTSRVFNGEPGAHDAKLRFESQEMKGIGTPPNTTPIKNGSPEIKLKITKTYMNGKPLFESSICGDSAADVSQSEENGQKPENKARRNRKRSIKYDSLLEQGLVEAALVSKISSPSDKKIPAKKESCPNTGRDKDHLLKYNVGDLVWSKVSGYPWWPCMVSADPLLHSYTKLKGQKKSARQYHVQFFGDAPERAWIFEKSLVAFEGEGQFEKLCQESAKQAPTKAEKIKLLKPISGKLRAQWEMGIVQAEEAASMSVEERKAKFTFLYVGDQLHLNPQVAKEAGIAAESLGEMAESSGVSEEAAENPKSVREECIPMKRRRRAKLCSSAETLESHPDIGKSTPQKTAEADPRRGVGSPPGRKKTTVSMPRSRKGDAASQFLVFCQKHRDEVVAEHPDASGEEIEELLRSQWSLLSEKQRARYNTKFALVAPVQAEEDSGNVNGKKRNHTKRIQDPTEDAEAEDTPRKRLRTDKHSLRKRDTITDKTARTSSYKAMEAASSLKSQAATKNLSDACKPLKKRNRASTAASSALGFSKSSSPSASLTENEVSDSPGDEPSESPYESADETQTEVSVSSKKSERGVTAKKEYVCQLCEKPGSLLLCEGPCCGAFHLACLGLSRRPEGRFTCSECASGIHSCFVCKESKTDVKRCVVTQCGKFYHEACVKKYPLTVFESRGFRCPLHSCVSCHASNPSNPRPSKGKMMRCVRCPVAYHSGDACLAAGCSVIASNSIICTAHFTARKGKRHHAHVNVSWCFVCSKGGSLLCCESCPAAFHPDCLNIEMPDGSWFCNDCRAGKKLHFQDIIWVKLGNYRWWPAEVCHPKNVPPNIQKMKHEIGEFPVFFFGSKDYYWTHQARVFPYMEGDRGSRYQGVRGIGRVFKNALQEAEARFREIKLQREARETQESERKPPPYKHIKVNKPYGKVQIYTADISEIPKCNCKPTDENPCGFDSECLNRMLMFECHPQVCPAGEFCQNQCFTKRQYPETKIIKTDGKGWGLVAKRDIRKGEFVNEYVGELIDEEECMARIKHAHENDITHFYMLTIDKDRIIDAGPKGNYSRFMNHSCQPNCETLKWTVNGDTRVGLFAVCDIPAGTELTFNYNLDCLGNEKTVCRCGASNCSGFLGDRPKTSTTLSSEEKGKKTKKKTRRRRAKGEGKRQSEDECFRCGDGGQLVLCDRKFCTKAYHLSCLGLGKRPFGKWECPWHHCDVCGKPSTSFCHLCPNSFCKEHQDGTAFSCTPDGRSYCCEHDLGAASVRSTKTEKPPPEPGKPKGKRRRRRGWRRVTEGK
PGC1a acetyl inh: modulators of PGC1a acetylation; U2OS PGC1a acetylation, AlphaScreen anti-acetyl-lysine; with virally co-expressed GCN5 acetyltransferase; inhibition, % at 15.6 µM; 350,000 compounds, 0.17% hits;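 active means every replicate shows inhibition of at least 40%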;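 further: 0% = neutral control wells and 100% = positive control wells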
GSIS activator: primary screen for activators of insulin secretion dependent on glucose, INS-1E cells, GLuc reporter luminescence; INS-1E GLuc reporter insulin secretion, 2-3 h; 370,000 compounds, 0.61% hits; activation, % at 16.6 µM;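 active means lowest replicate activation of at least 40%, so every replicate reaches that level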;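 further: 0% = median of neutral control wells and 100% = median of IBMX positive control wells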
MLL AF4-AF9 inh: inhibitors of human MLL-AF4/AF9 interaction. inhibition, % at 10 µM. 350,000 compounds, 0.47% hits. AID 651704. P42568. AlphaScreen, biotin-AF4 peptide binding to FLAG-AF9;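 active means every replicate reaching a set inhibition limit, whatever the replicate mean, cut at about 25% in these data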;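 further: 0% = plate neutral control median and 100% = total signal loss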
* hit, by the source's call; [ ] = another dose, or the depositor's remark. Compounds with a hit are over-represented: about 2.1% of the library has one in this group of screens.

For Cc1ccc2c(c1)C(c1ccccc1)N(C(=O)c1c(F)cccc1Cl)CC(=O)N2 (stereo not given) the results were HIV Env fusion 59*, NSD2 inh 2, PGC1a acetyl inh -11, GSIS activator -6 and MLL AF4-AF9 inh 7.
For O=C1CN(C(=O)c2c(F)cccc2F)C(c2ccccc2)c2cc(Br)ccc2N1 (stereo not given) the results were HIV Env fusion 47, NSD2 inh 9, PGC1a acetyl inh -14, GSIS activator -6 and MLL AF4-AF9 inh 3.
`CN(C)c1ccc(Nc2ncnc3ccc(Br)cc23)cc1` gave HIV Env fusion 48, NSD2 inh 20, PGC1a acetyl inh 13, GSIS activator -9 and MLL AF4-AF9 inh 26*.
`C#CCOCCOCCOCCNc1nc(N2CCN(C(=O)[C@H](CCCCN)n3cc([C@@H](N)[C@H](C)CC)nn3)CC2)nc(N2CCN(C(=O)[C@H](CCC(=O)O)n3cc([C@@H](N)CCCCN)nn3)CC2)n1` gave HIV Env fusion 13, GSIS activator 6 and MLL AF4-AF9 inh 34*.
`Cc1ccc(S(=O)(=O)N(C)C[C@@H]2Oc3ccc(NC(=O)C4CCCCC4)cc3CC(=O)N([C@@H](C)CO)C[C@@H]2C)cc1` gave HIV Env fusion 79*[16.7 µM], PGC1a acetyl inh 4, GSIS activator -3 and MLL AF4-AF9 inh -1.
For Cc1cc(C)c[n+](C(C)C(=O)c2ccc(-c3ccccc3)cc2)c1 (stereo not given) the results were HIV Env fusion 37, NSD2 inh 1, PGC1a acetyl inh 10 and GSIS activator -21.
`COc1ccccc1N(C)S(=O)(=O)c1ccc(Cl)c(C(=O)NCC2(N(C)C)CCCCC2)c1` gave HIV Env fusion 95*, NSD2 inh 1, PGC1a acetyl inh -8, GSIS activator -17 and MLL AF4-AF9 inh -9.
`N#CCOc1nc(N2CCOCC2)nc(N2CCOCC2)n1` gave HIV Env fusion -18, NSD2 inh -1 and PGC1a acetyl inh 8.
`CC(C)CCn1c(=O)c2ccccc2n2c(CN3CCOCC3)nnc12` gave HIV Env fusion -1, NSD2 inh 1, GSIS activator 45* and MLL AF4-AF9 inh 0.
CCN(CC(=O)Nc1ccc(NC(C)=O)cc1)Cc1c(O)ccc2cc(Br)ccc12 was read as HIV Env fusion 9, NSD2 inh 4, GSIS activator -30 and MLL AF4-AF9 inh -2.
`C[C@@H]1CCCCO[C@@H](CN(C)Cc2ccccc2)[C@@H](C)CN([C@H](C)CO)C(=O)c2cc(NC(=O)Nc3ccc4c(c3)OCO4)ccc2O1` gave HIV Env fusion -35[16.7 µM], PGC1a acetyl inh -12, GSIS activator -36 and MLL AF4-AF9 inh -6.
COc1ccc(CCNC(=O)COC(=O)Cn2cnc3ccccc32)cc1OC was read as HIV Env fusion -4, GSIS activator 57* and MLL AF4-AF9 inh 0.
For O=C(NC(c1ccc(F)cc1)c1ccc2ccccc2n1)C1CCN(Cc2ccc3ccccc3n2)CC1 (stereo not given) the results were HIV Env fusion 9, NSD2 inh -2, PGC1a acetyl inh -14, GSIS activator -11 and MLL AF4-AF9 inh 1.
CCC(=O)Nc1ccc2c(c1)C(=O)N(C)C[C@H](OC)[C@@H](C)CN(CC1CCOCC1)[C@H](C)CO2 was read as HIV Env fusion -18[16.7 µM], PGC1a acetyl inh -6 and GSIS activator 15.
O=C(NC[C@@H]1CC[C@H]2[C@H](CN2Cc2cc(-c3ccccc3)on2)O1)c1ccc2c(c1)OCO2 was read as HIV Env fusion 58*[16.7 µM], PGC1a acetyl inh -25 and MLL AF4-AF9 inh -4.
CCOc1ncccc1C(=O)OCc1ccc(C#N)cc1 was read as HIV Env fusion -117, NSD2 inh -3 and GSIS activator 55*.
N#C/C(=C\c1ccc(OCc2ccc(C(=O)O)cc2)cc1)C(=O)N1CCOCC1 was read as HIV Env fusion 65*, GSIS activator -4 and MLL AF4-AF9 inh 0.
Screening Cc1ccc(NC(=O)c2cc(C)nc3ccccc23)cc1 returned HIV Env fusion -2, NSD2 inh 0, PGC1a acetyl inh -6, GSIS activator -2 and MLL AF4-AF9 inh -10.
Screening O=C(CSc1nc2ccccc2c(=O)n1Cc1ccccc1)Nc1ccc(Br)cc1C(=O)O returned HIV Env fusion 1, NSD2 inh -3, GSIS activator 13 and MLL AF4-AF9 inh 0.
CC(OC(=O)c1ccc2c(c1)NC(=O)CS2)C(=O)c1ccc(F)cc1 (stereo not given) was read as HIV Env fusion 59*, NSD2 inh 0, PGC1a acetyl inh 8, GSIS activator -51 and MLL AF4-AF9 inh 0.
For Cc1ccc(C)c(N2CCN(S(=O)(=O)c3ccc4c(c3)CC(=O)N4C)CC2)c1 the results were HIV Env fusion -2, NSD2 inh 3, PGC1a acetyl inh -16, GSIS activator 12 and MLL AF4-AF9 inh 1.
`CSc1ncc2c(=O)[nH]c(-c3ccccc3)nc2n1` gave HIV Env fusion -14, NSD2 inh -2, PGC1a acetyl inh -3, GSIS activator 19 and MLL AF4-AF9 inh -2.
CC(NNC(=S)N1CCN(c2ccccn2)CC1)c1nccc2ccccc12 (stereo not given) was read as HIV Env fusion -20, NSD2 inh 6, PGC1a acetyl inh 18, GSIS activator 0 and MLL AF4-AF9 inh 19.
Screening Fc1ccc(C(c2nnnn2CCc2ccccc2)N2CCCc3ccccc32)cc1 (stereo not given) returned HIV Env fusion 90*, NSD2 inh -2 and PGC1a acetyl inh -25.
Screening Cc1noc(C)c1NC(=O)N(C)C[C@@H]1Oc2cc(C#CCC3CCCC3)ccc2S(=O)(=O)N([C@@H](C)CO)C[C@@H]1C returned PGC1a acetyl inh 6, GSIS activator -15 and MLL AF4-AF9 inh 29*.
`CCOc1cccc(-c2nnc3sc(C4CCCCC4)nn23)c1` gave HIV Env fusion 96* and PGC1a acetyl inh 19.
`CCSc1nc2cc(OC)c(OC)cc2c(=O)n1CC` gave NSD2 inh 0, PGC1a acetyl inh 6 and GSIS activator 69*.
Screening COc1ccccc1NS(=O)(=O)c1ccc2[nH]c(=O)[nH]c2c1 returned HIV Env fusion 1, NSD2 inh 0, GSIS activator 15 and MLL AF4-AF9 inh 1.
Screening COCCn1c(=NC(=O)c2cc(Cl)sc2Cl)sc2cc(S(N)(=O)=O)ccc21 returned HIV Env fusion 6, NSD2 inh -2 and GSIS activator 170*.
Screening O=C(/C=C/c1ccc(O)c(O)c1)c1ccccc1O returned HIV Env fusion -132, NSD2 inh 62*, PGC1a acetyl inh 17, GSIS activator -47 and MLL AF4-AF9 inh 6.
For CC(=O)Nc1cccc(NC(=O)c2ccc(Br)cc2)c1 the results were HIV Env fusion -4, NSD2 inh -1, PGC1a acetyl inh 12, GSIS activator -5 and MLL AF4-AF9 inh 1.
Screening C=CCc1ccc2oc(C(=O)OCC)cc(=O)c2c1O returned HIV Env fusion 2, NSD2 inh -2, GSIS activator -1 and MLL AF4-AF9 inh -2.
